# Only some compounds are listed: those with a hit (about 19% of all), similar ones and a draw of the others.
# IL1B secr inh = inhibitors of inflammasome signaling (IL-1 beta secretion) | THP-1 LPS/ATP IL-1B secretion, AlphaLISA, 16 h; active compounds read low | activity change, % at 57.5 µM | 360,000 tested, 4.7% active | AID 743279; in the data active means activity change below about -50%; inconclusive means mostly about -30% to -49%
#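 THP-1 cells pretreated 1 hr with compounds (up to 57.5 uM final), then stimulated with LPS (250 ng/mL final) plus ATP (1.25 mM final); secreted IL-1B measured by AlphaLISA after 16 hr, decreased signal indicating inhibition.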
# DT40 TDP1 CPT = DT40-hTDP1 cell growth loss with CPT. 420,000 tested, 12% active. chicken DT40 Tdp1-/-;hTDP1 cells + 20 nM CPT, ATP luminescence, 48 h. Potency, µM (doses to about 46.2 µM), inactives show top-dose activity change, negative = growth inhibition, actives largely listed as inhibitors; further: potency means the concentration at half of the fitted maximal effect; nearly all actives have a fitted effect of over 55% in size
#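 Chicken DT40 Tdp1-/- cells stably complemented with human TDP1 were seeded at 400 cells/well in medium containing 20 nM camptothecin, exposed to pin-transferred compounds, and grown at 37 °C for at least 48 hr. Viability was read as ATP luminescence.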
# HT1080 IDH1KD tx = HT-1080 IDH1 knockdown cell toxicity (counter line). HT-1080 IDH1 knockdown viability, ATP luminescence, 48 h. Potency, µM (doses to about 46.1 µM), inactives show top-dose activity, negative = toxicity, hits mostly cytotoxic. 360,000 tested, 2% active. AID 686971;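 further: potency means the concentration at half of the fitted maximal effect; 0% = DMSO wells and -100% = cell-free medium wells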
#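 Luminescent ATP read-out (CellTiter-Glo, 10 min at room temperature) after 48 h compound exposure at 37 °C gave viability of IDH1-knockdown HT-1080 cells. Activity was normalised to DMSO and cell-free wells, then fitted as concentration-response curves.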
# TDP1 cell noCPT = qHTS for Inhibitors of human tyrosyl-DNA phosphodiesterase 1 (TDP1): qHTS in cells in absence of CPT | DT40 Tdp1-/- hTDP1 cells, no CPT, ATP luminescence, 48 h | Potency, µM (titrated, usually from 46.2 µM), for the others: top-dose activity change, negative = growth inhibition, actives largely listed as inhibitors | 420,000 tested, 15% active | AID 686978, 2013; further: potency means the concentration at half of the fitted maximal effect; nearly all actives have a fitted effect of over 55% in size
#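 Growth of hTDP1-complemented DT40 Tdp1-knockout cells is measured by ATP luminescence after at least 48 hr compound exposure at 37 °C, with DMSO substituting for the 20 nM CPT used in the parallel screen.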
# HT1080-NT tox = kills 2HG-producing HT-1080-NT fibrosarcoma cells; 360,000 tested, 1.6% active; Potency, µM (titrated, usually from 46.1 µM), for the others: at the top dose activity, negative = less viability, actives largely listed as cytotoxic; AID 686970; HT-1080-NT fibrosarcoma viability, CellTiter-Glo ATP luminescence, 48 h;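 further: NT is the 2HG producing partner of a matched IDH1 knockdown line; potency means the concentration at half of the fitted maximal effect; 0% = DMSO-treated cells and -100% = media-only wells without cells; nearly all actives have a fitted effect of over 55% in size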
#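 Read-out is CellTiter-Glo luminescence after 10 minutes at room temperature, following 48 hours' compound treatment of HT-1080-NT cells (750 cells/well, RPMI, 5% FBS, 37 degrees C).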
# ELG1 DNA repair = inhibitors of ELG1-dependent DNA repair in HEK293T cells; AID 504467; Potency, µM (doses to about 46.1 µM), inactives show at the top dose activity change, negative = inhibition, most hits filed as inhibitors; HEK293T ELG1-luciferase reporter, luminescence, 16 h; DNA damage induced by 5-fluorouridine; 330,000 tested, 2.3% active; further: potency means the concentration at half of the fitted maximal effect; nearly all actives have a fitted effect of over 55% in size
#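 In this reporter screen, reduction of luminescence relative to DMSO vehicle indicated activity. Compounds and 5-fluorouridine were added together to 2,000 cells per well, incubated for 16 hr at 37 °C, then developed with ONE-Glo.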
# * hit, by the source's call; u = inconclusive; x = not tested or not shown. Unless noted, the call rests on the fitted dose curve; in most records, active means well fitted curve in the direction sought with a large enough effect; inconclusive means small, poorly fitted or top-dose-only effect, or another doubt; inactive means no such curve, though single readings can be large; an effect the other way counts as inactive or inconclusive. Unless noted, on the % scale 0 is the no-effect control and ±100 the full control effect.
SMILES,IL1B secr inh,DT40 TDP1 CPT,HT1080 IDH1KD tx,TDP1 cell noCPT,HT1080-NT tox,ELG1 DNA repair
COc1cccc(-c2cnc(C(O)c3ccc(F)cc3)[nH]2)c1 (stereo not given),21,-12%,8%,-12%,7%,x
O=C(NCCc1ccccc1Cl)c1cc(COc2ccc(F)cc2F)on1,-23,u,-5%,u,-4%,x
Cc1cc(C)cc(C(=O)Nc2ccncc2)c1,-13,u,-2%,-30%,-7%,-10%
COc1ccc(NS(=O)(=O)c2cccc(C(=O)N/N=C/c3cn(-c4ccccc4)nc3-c3ccccc3)c2)cc1,u,16µM*,u,u,u,24%
CC(C)(C)NC(=O)C[C@H]1C[C@H](C(=O)N2CCCCC2)[C@@]2(CCc3ccccc3)c3[nH]c4ccc(Cl)cc4c3CCN2C1=O,-4,u,2%,u,8%,-8%
CCOC(=O)c1c(C)[nH]c(C)c1S(=O)(=O)N(C)CC(=O)Nc1ccc(C)cc1C,x,-15%,x,-25%,x,x
c1cnc(N2CCN(Cc3c[nH]c4ccccc34)CC2)nc1,u,1.8µM*,u,2.1µM*,-19%,1%
NS(=O)(=O)c1ccc(NC(=O)Nc2ccc(Cl)cc2)cc1,-17,-7%,-5%,16µM*,-6%,u
O=C(NCc1ccccc1)C1CCC(CNS(=O)(=O)c2ccc(Br)s2)CC1 (stereo not given),x,-28%,x,-22%,x,x
NCc1csc(Nc2ncccn2)n1,7,-27%,-1%,u,-1%,x
CN(C)S(=O)(=O)c1ccc(C(=O)Nc2ccc3c(c2)CCC3)cc1,-6,u,-3%,u,-5%,u
COC(=O)[C@]1(CC(C)C)N[C@H](c2ccc(-c3cccc(Cl)c3)cc2)[C@@H]2C(=O)N(C)C(=O)[C@@H]21,u,13µM*,-16%,26µM*,u,-13%
O=C(Oc1cccc2cccnc12)c1cccs1,123,0.92µM*,6.5µM*,0.82µM*,15µM*,-25%
CCOC(=O)C(=O)Nc1ccc(OCc2ccccc2)cc1,9,-4%,9%,-3%,u,17%
COc1ccc(Nc2cc(C(=O)NCCCN3CCN(C)CC3)c3ccccc3n2)c(OC)c1,u,u,-2%,23µM*,-10%,18%
Cc1ccccc1-n1c(SCc2cccc(F)c2)nc2[nH]ncc2c1=O,-74*,u,u,u,u,-10%
Cc1ccc(NC(=O)CN2CCN(S(=O)(=O)c3ccc(F)cc3)CC2)cc1C,-13,u,-12%,-28%,-1%,-6%
CN(C)c1ccc(C(c2ccc(N(C)C)cc2)c2ccc([N+](=O)[O-])cc2)cc1,-50*,u,10%,u,-5%,-20%
CCOc1ccc(S(=O)(=O)N(CC(=O)Nc2cccnc2)c2ccccc2)cc1,x,u,x,16µM*,x,x
Fc1ccc(N=C2NN=C(c3cc(F)ccc3F)CS2)cc1,-96*,u,u,15µM*,u,u
COc1cccc(-c2cc(CNC(=O)[C@H]3O[C@@H](n4ccc(=O)[nH]c4=O)[C@H](O)[C@@H]3O)no2)c1,-10,0%,1%,-6%,25%,x
O=C(Cc1cn(Cc2cccc(Cl)c2)c2ccccc12)N1CCCCCC1,-65*,u,-5%,u,-10%,16%
CC(=O)N1CCN(S(=O)(=O)c2ccc(C)cc2)C1C (stereo not given),9,3%,2%,-28%,0%,0%
CC(=O)c1c(C(C)=O)c(C)n(-c2nc(-c3ccc(Br)cc3)c(C)s2)c1C,-28,18µM*,-15%,16µM*,-6%,u
Cc1ccc(C)c(N2CCN(CCCNC(=O)c3nnc(Cc4ccc(F)cc4Cl)o3)CC2)c1,x,2.6µM*,x,4.6µM*,x,x
SMILES,IL1B secr inh,DT40 TDP1 CPT,HT1080 IDH1KD tx,TDP1 cell noCPT,HT1080-NT tox,ELG1 DNA repair
COc1ccc2nc(NCCCNC(=O)c3cc(OC)c(OC)c(OC)c3)c(C#N)cc2c1,29,-28%,-6%,-16%,-1%,16µM*
Cc1cc(=O)n2nc(N3CCC(C(=O)NCc4cccnc4)CC3)sc2n1,-4,5%,9%,6%,7%,19%
CCCn1c(C(CO)Nc2nc(-c3cccc(Br)c3)cs2)nc2ccccc21 (stereo not given),-57*,u,-26%,u,u,11%
CCOc1ccc2ccccc2c1CNCCN1CCOCC1,-1,-22%,-8%,-14%,-12%,-19%
COc1ccc(Nc2ncnc3c2cnn3Cc2ccccc2)cc1,-54*,u,-18%,u,u,-24%
CCN1C(=O)[C@@H]2[C@@H](c3ccc(-c4ccc(OC)cc4)cc3)N3CCCC[C@@]3(C(=O)OC)[C@@H]2C1=O,-6,26µM*,-13%,16µM*,-1%,u
COc1cccc(C(=O)NCCCNc2nc3cc(C)cc(C)c3cc2C#N)c1,0,u,2%,26µM*,5%,x
CN(CC(=O)Nc1ccc(N2CCOCC2)cc1)C(=O)CSc1ccc(Br)cc1,1,u,-7%,15µM*,-2%,12%
Cc1c(NC(=O)c2ccc(C(C)(C)C)cc2)cccc1[N+](=O)[O-],-52*,16µM*,-24%,21µM*,0%,-4%
C[C@H]1CN([C@@H](C)CO)C(=O)c2cccc(NC(=O)Nc3ccc(F)cc3)c2O[C@@H]1CN(C)Cc1ccc(C(=O)O)cc1,27,4%,2%,6%,0%,u
COC(=O)C[C@@H]1C=C[C@H](NC(=O)Cc2ccccn2)[C@@H](CO)O1,27,6%,4%,-13%,11%,x
CC1(C(=O)NCc2ccc(C(F)(F)F)cc2)CCN1Cc1ccc(-c2ccccc2)o1 (stereo not given),-54*,u,u,u,u,x
NC(=O)c1ccccc1NC(=O)/C=C/c1cccc(Cl)c1,u,-23%,0%,-13%,-1%,u
CCO[C@H]1OC(C(=O)N2CCN(C)CC2)=C[C@@H](c2ccc(C(F)(F)F)cc2)[C@@H]1CCCO,2,-4%,0%,-1%,2%,1%
COC(=O)[C@@]12CCCCN1[C@H](c1ccc(-c3ccc(Cl)c(Cl)c3)cc1)[C@H]1C(=O)N(C)C(=O)[C@H]12,0,12µM*,11%,16µM*,-3%,17%

# Assay outcomes as filed in PubChem.
